“And” between values parts separate entries of the source, which are not always exact repeats. Identical values can stand only once. Inconclusive results are not listed. The source made the active and inactive calls. Unless noted, calls come from the whole dose curve; as a rule, active = well fitted curve in the direction sought with a large enough effect; inconclusive = small, poorly fitted or top-dose-only effect, or another doubt; inactive = no such curve, though single readings can be large; an effect the other way counts as inactive or inconclusive.

The target in assay [1] is Cytochrome P450 3A4 (Homo sapiens) (UniProt P08684). As to the kind of experiment: qHTS Assay for Activators of Cytochrome P450 3A4 (AID 885). Note: nearly all actives have a fitted effect of over 65% in size. Note: potency is the fitted concentration of half-maximal effect. Put shortly:
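Signal was normalized against complete inhibition by 57 uM ketoconazole. The reaction used 20nM CYP3A4 with 25uM Luciferin-PPXE, 10-min compound preincubation and a 60-min NADPH-supported step at RT.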
Background: Quantitative high-throughput screening tests each substance at several concentrations.

The target in assay [2] is 3',5'-cyclic-AMP phosphodiesterase 4B (Homo sapiens) (UniProt Q07343). Put plainly: qHTS Assay for Inhibitors of PDE-IV (AID 607; active = well fitted activation curve with a large enough effect in the main read-out, with a control signal flat, not every such curve was filed as active). Put shortly:
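Cell-based read-out of cAMP via a modified cyclic nucleotide-gated channel and membrane potential dye (535/590 nm) in HEK293 cells expressing PDE4 endogenously. Compounds tested up to 22.9 uM final; 100 uM RO 20-1724 reference.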

The target of assay [3] is Cytochrome P450 3A4 (Homo sapiens) (UniProt P08684). Put plainly: qHTS Assay for Inhibitors and Substrates of Cytochrome P450 3A4 (AID 884). Note: series mostly up to about 57 µM; nearly all actives have a fitted effect of over 50% in size. Put shortly:
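20 nM human CYP3A4 with 25 uM Luciferin-PPXE (at KM) in 200 mM KPO4, preincubated 10 min with compound; NADPH regeneration started a 60 min RT reaction. Luciferin detected by luminescence, normalized to 57 uM ketoconazole as full inhibition.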

Assay [4] concerns the target Cytochrome P450 2D6 (Homo sapiens) (UniProt P10635). As to the kind of experiment: qHTS Assay for Inhibitors and Substrates of Cytochrome P450 2D6 (AID 891). Note: nearly all actives have a fitted effect of over 60% in size. Note: potency is the fitted concentration of half-maximal effect. In outline:
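Human CYP2D6 (5 nM) with 30 uM Luciferin-ME EGE (at Km) in 100 mM KPO4, compound preincubated 10 min, then NADPH regeneration system for 60 min at room temperature. Luciferin read by luminescence; normalized to 1.43 uM quinidine.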

Assay [5] concerns the target Guanine nucleotide-binding protein G(i) subunit alpha-1 (Homo sapiens) (UniProt P63096). Put plainly: qHTS Assay for Inhibitors of RGS12 GoLoco Motif Activity (Green Fluorophore) (AID 879).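 Note: negative values mean loss of peptide binding seen as reduced polarization.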 In outline: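 Fluorescence polarization assay: 50 nM Gαi1 with 10 nM FITC-labeled RGS12 GoLoco peptide in 10 mM Tris pH 7.5, 150 mM NaCl, 0.1 mM GDP, 0.05% NP40, 10 min at room temperature with compound.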

Assay [6] deals with Cytochrome P450 2C9 (Homo sapiens) (UniProt P11712). As to the kind of experiment: qHTS Assay for Inhibitors and Substrates of Cytochrome P450 2C9 (AID 883). Note: nearly all actives have a fitted effect of over 60% in size. Put shortly:
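Signal: luciferase luminescence reporting luciferin produced by CYP2C9. Conditions: 10nM enzyme, Luciferin-H 100uM at KM, 25mM KPO4, 37C, 60 min NADPH-driven reaction. Reference: 57uM sulphaphenazole as 100% inhibition.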

A short description of assay [7]: Cellular Toxicity (caspase-3) HepG2 (AID 654).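 For caspase-3 activation: cells exposed to compound for 16 hours before reading.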 Note: potency is the fitted concentration of half-maximal effect. Put shortly:
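qHTS, HepG2, 1500 cells/well, complete medium; cpd 16 h 37 °C; Caspase-Glo 3/7, 20 min RT; lum. Norm: DMSO vs 100 uM tamoxifen; AC50 Hill fit.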

Assay [8] can be described thus: Cellular Toxicity (caspase-3) HUV-EC-C (AID 656). In outline: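 Luminescent Caspase-Glo 3/7 readout after 16 h, 37 °C compound exposure of HUV-EC-C endothelial cells, 1000 per well, complete medium. AC50 derived by Hill fitting, with DMSO as baseline and 100 uM tamoxifen as full activation.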
A short description of assay [9]: Cellular Toxicity (caspase-3) SHSY5Y (AID 657). Note: potency is the fitted concentration of half-maximal effect. In outline: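 Luminescent Caspase-Glo 3/7 read-out, 1 hr room temperature, follows 16 hours of compound treatment of SH-SY5Y cells at 37 °C. Normalization: DMSO basal, 10 uM staurosporine as 100%; AC50 values from Hill-equation concentration-response fits.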
Assay [10] can be described thus: Cellular Toxicity (caspase-3) Mesangial (AID 660).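 Note: combined caspase 3 and 7 activity read by Caspase-Glo luminescence.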 As to conditions: Potency: caspase-3 activation. In outline:
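Concentration-response qHTS: compound-induced rise in caspase 3/7 luminescence in human mesangial cells after 16 h, normalized to DMSO and 100 uM tamoxifen controls.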

The nature of assay [11]: Cellular Toxicity (caspase-3) Hek293 (AID 664).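 Note: cells exposed to compound for 16 h at 37 °C before readout.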 In outline: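 Activation of caspase-3/7 is measured as increased luminescence from cleaved peptide-aminoluciferin substrate in HEK293 cells treated 16 hours at 37 °C. AC50 values come from Hill-equation fits of concentration-response data.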
A short description of assay [12]: Cellular Toxicity (caspase-3) N2a (AID 665).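 Note: compound exposure lasted 16 h at 37 °C before readout.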 In outline:
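Plated mouse neuroblastoma N2a cells received titrated compounds for 16 h in complete medium. Caspase activity was then detected with a peptide-aminoluciferin luminescent reagent.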

Assay [13] in a line: Cellular Toxicity (caspase-3) Renal Proximal Tubule (AID 667).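 Note: cells exposed to compound for 16 hours at 37 °C before detection.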 In outline: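 Caspase 3/7 activation measured by luminescent aminoluciferin release in primary rat proximal tubule cells after 16 hr compound exposure at 37 °C. AC50 from Hill-fitted concentration-response, scaled between DMSO and 10 uM staurosporine.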
Assay [14] is described as follows: Cellular Toxicity (caspase-3) Jurkat (AID 655).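 Note: cells exposed to compound for 16 h at 37 °C before reading.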 Note: potency is the fitted concentration of half-maximal effect. In outline:
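Luminescent Caspase-Glo 3/7 read-out (20 min, room temperature) after 16 h compound treatment at 37 C of 5000 Jurkat cells per well. AC50 derived by Hill-equation fitting, scaled between DMSO basal and 100 uM tamoxifen stimulation.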

Assay [15] can be described thus: Cellular Toxicity (caspase-3) BJ (AID 658). Put shortly: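 BJ human foreskin fibroblasts, 1000 cells/well, treated 16 hours at 37 °C in complete medium; caspase 3/7 activity by Caspase-Glo luminescence after 1 hr at room temperature. Normalized to DMSO and 10 uM staurosporine; AC50 from Hill fits.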
A short description of assay [16]: Cellular Toxicity (caspase-3) MRC-5 (AID 659). Put shortly:
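MRC-5 human normal lung fibroblasts, 1500 cells/well, treated 16 h at 37 °C in complete medium. Caspase 3/7 measured by Caspase-Glo luminescence after 1 h at room temperature. Normalized to DMSO and 10 uM staurosporine; AC50 from Hill fit.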

A short description of assay [17]: Cellular Toxicity (caspase-3) SK-N-SH (AID 661). Note: potency is the fitted concentration of half-maximal effect. In outline: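 Caspase 3/7 activation is measured as a luminescence increase from aminoluciferin released by substrate cleavage in SK-N-SH cells after 16 hr compound treatment; values are AC50 from concentration-response curves.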
Assay [18] can be described thus: Cellular Toxicity (caspase-3) NIH 3T3 (AID 666).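 Note: caspase signal read after 16 h compound exposure.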 Put shortly:
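Concentration-response qHTS in NIH 3T3 mouse fibroblasts scores caspase-3/7 activation as rising luminescence after 16 hr compound exposure. Signals are scaled between DMSO-only and 100 uM tamoxifen.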

Assay [19] can be described thus: Cellular Toxicity (caspase-3) H-4-II-E (AID 663).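 Note: cells exposed to compound for 16 hr before readout.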 Particulars: Potency: caspase-3 activation. Put shortly:
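Rat hepatoma H-4-II-E cells (1500/well) plated 5 hr, then exposed to compound titrations for 16 hr at 37 °C. Caspase-Glo 3/7 luminescence read after 20 min at RT; data normalized to DMSO and 100 uM tamoxifen, AC50 from Hill fits.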

Chain of Guanine nucleotide-binding protein G(i) subunit alpha-1 (Homo sapiens) (P63096 whole entry, looked up): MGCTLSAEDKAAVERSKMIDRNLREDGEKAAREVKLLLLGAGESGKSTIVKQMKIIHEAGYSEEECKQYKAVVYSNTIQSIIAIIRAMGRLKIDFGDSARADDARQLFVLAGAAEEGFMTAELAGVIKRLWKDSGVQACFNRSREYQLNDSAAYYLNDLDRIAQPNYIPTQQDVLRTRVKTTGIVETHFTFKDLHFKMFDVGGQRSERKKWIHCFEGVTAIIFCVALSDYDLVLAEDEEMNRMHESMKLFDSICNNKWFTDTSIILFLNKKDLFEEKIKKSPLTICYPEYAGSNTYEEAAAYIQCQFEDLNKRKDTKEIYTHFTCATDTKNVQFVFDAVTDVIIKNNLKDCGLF
Chain of 3',5'-cyclic-AMP phosphodiesterase 4B (Homo sapiens) (Q07343 whole entry, looked up): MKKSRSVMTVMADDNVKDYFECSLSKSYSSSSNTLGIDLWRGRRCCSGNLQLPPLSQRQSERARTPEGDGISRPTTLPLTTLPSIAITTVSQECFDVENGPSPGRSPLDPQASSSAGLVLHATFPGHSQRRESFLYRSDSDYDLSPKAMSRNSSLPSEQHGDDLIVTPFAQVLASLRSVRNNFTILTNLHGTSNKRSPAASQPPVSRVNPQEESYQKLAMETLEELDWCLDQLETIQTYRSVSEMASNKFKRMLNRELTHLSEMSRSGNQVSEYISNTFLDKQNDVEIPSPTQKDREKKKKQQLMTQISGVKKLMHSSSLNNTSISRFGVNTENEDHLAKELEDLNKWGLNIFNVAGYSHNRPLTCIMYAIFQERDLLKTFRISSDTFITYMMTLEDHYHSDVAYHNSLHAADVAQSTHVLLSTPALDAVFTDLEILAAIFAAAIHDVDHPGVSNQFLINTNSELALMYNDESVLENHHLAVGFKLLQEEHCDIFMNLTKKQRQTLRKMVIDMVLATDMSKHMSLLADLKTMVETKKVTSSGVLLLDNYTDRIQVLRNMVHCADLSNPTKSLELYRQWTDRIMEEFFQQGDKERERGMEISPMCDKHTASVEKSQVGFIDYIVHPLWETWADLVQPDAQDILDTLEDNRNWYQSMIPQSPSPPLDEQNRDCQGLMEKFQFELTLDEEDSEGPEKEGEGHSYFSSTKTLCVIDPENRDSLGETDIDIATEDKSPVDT
Chain of Cytochrome P450 3A4 (Homo sapiens) (P08684 whole entry, looked up): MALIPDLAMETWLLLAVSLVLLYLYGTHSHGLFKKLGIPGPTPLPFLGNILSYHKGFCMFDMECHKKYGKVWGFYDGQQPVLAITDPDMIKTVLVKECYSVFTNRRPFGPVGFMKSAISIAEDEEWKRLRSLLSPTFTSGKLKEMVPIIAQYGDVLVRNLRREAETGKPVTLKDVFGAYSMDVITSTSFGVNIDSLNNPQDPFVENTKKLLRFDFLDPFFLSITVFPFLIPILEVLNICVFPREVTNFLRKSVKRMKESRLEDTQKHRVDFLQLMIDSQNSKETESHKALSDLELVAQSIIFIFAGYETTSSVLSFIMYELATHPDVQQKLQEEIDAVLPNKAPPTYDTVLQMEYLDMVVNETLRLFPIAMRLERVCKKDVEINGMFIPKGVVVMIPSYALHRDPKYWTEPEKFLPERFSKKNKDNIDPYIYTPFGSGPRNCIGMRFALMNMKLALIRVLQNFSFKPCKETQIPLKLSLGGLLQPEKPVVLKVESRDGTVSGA
Chain of Cytochrome P450 2D6 (Homo sapiens) (P10635 whole entry, looked up): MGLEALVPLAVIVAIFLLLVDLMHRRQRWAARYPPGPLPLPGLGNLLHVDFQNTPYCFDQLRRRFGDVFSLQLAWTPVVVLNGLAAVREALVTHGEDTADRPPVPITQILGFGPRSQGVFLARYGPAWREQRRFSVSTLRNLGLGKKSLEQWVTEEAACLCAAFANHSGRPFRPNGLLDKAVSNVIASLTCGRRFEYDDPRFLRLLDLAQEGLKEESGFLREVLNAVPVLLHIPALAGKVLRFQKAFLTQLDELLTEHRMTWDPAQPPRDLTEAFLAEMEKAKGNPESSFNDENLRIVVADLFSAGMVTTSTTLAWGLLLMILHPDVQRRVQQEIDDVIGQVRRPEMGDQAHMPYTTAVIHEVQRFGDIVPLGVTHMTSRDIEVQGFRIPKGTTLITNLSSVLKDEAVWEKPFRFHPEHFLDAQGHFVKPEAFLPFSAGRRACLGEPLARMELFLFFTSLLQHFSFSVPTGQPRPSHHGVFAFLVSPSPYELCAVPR
Chain of Cytochrome P450 2C9 (Homo sapiens) (P11712 whole entry, looked up): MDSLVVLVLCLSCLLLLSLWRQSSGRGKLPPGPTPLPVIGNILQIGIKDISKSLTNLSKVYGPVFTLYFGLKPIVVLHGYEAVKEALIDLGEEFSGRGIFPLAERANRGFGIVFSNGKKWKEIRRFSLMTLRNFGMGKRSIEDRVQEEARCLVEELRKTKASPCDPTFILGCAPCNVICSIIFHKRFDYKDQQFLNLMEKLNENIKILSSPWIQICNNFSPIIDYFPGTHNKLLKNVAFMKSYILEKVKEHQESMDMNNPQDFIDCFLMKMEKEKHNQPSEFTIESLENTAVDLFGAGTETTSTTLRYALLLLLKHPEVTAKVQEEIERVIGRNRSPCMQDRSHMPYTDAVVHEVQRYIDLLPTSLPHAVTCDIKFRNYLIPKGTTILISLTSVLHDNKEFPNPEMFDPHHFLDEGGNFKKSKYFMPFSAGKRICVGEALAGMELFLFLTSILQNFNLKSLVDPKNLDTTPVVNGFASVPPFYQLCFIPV

Consider `Clc1ccc(C(OCCN2CCCCC2)c2ccccc2)cc1` (centres undefined), for which the Potency result in [1] was “inactive”.
Regarding `CC(C)[N+](C)(CCC(C(N)=O)(c1ccccc1)c1ccccc1)C(C)C`, in assay [2], the compound was called inactive. In assay [3], the Potency result is “inactive”. In addition, the Potency in assay [4] is 3.98 µM (active).
Turning to `CCCCN(CCCC)CCC(O)c1cc2c(Cl)cc(Cl)cc2c2cc(C(F)(F)F)ccc12` (centres undefined), in assay [1], the Potency result was “inactive”. The Potency in assay [4] was 3.98 µM (active).
Regarding `CN1[C@@H]2CC[C@H]1CC(OC(=O)c1cc(Cl)cc(Cl)c1)C2` (some centres undefined), the compound was classed as inactive in assay [2] and in assay [5]. Moreover, the Potency entry in [6] and in assay [3] was “inactive” throughout. In addition, the Potency in assay [4] is 100 nM (active) and 7.9 nM (active).
As for `Clc1ccc(CO/N=C(\Cn2ccnc2)c2ccc(Cl)cc2Cl)c(Cl)c1`, in assay [1], the Potency result is “inactive”.
For the compound `c1ccc2nc(N3CCNCC3)ccc2c1`, the compound was classed as inactive in [2] and in [5]. In addition, the Potency result in [6] and in assay [1] was “inactive” each time.
For the compound `CCCCCCCCCCCC[N+](C)(C)CCOc1ccccc1`, the Potency in [7] was 39.8 µM (active). The outcome in [8], in assay [11], in assay [12] and in [13] was inactive. Moreover, the Potency entry in assay [9] and in assay [10] was “inactive” in each case.
Take `O=C(CCl)c1ccc(Cl)cc1Cl`: the Potency entry in [7], in assay [10] and in assay [3] was “inactive” in each case. For the same compound, the Potency is 0.251 µM (active) in [14], 2.51 µM (active) in assay [9] and 1.58 µM (active) in assay [17]. For the same compound, the outcome in assay [8], in assay [15], in [16], in assay [12], in [18] and in [13] was inactive.
Consider `Clc1ccc(CSC(Cn2ccnc2)c2ccc(Cl)cc2Cl)cc1` (centres undefined), for which, in assay [1], the Potency entry was “inactive”.
Turning to `COc1ccc(CN2CCNCC2)c(OC)c1OC`, in [2], the outcome was inactive.
In the case of `CNC(=O)Oc1cccc2ccccc12`, the Potency result in assay [7], in assay [14], in assay [9], in assay [10], in assay [17] and in [19] was “inactive” in each case. In assay [3], the Potency result is “inactive”. For the same compound, the call in assay [8], in assay [15], in [16], in assay [11], in assay [12] and in assay [18] was inactive. For the same compound, the result in assay [13] was inactive.
As to `Oc1c(Br)cc(Br)cc1Br`, the Potency entry in assay [7], in [9], in [10], in assay [17], in assay [19] and in assay [3] was “inactive” throughout. Also, the result in assay [8], in assay [15], in assay [16], in [11], in assay [12] and in assay [18] was inactive. Also, in assay [13], the result was inactive. The Potency in [1] is 15.8 µM (active).
With `C[C@H](N)[C@H](O)c1ccc(O)c(O)c1`, the compound was called inactive in assay [2] and in assay [5].
Regarding `O=C1NCN(c2ccccc2)C12CCN(CCCOc1ccc(F)cc1)CC2`, in assay [4], the Potency is 0.158 µM (active).
`O=C(O)c1nn(Cc2ccc(Cl)cc2Cl)c2ccccc12`: the result in assay [2] and in assay [5] was inactive. For the same compound, the Potency result in [4] is “inactive”.
`CC[n+]1c(-c2ccccc2)c2cc(N)ccc2c2ccc(N)cc21`: the Potency result in assay [7], in assay [14], in assay [9], in assay [10], in [17] and in assay [19] was “inactive” each time. Moreover, the Potency entry in [1] is “inactive”. Besides, the outcome in assay [8], in assay [15], in assay [16], in assay [11], in assay [12] and in assay [13] was inactive.

Values taken from PubChem BioAssay (NCATS).
